Values joined by “and” are separate entries in the source; they are usually repeats but may differ in a detail not shown here. Equal values may be shown once. Compounds without any hit were thinned out: in the full panel of roughly 83,000, 20% have a hit.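 Growth was measured after 48 h exposure to one concentration of compound in 96-well plates. Values under 10 count as active.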 Active and inactive are the calls of the source.
test system: HL-60(TB) leukemia; assay: NCI-60 one-dose screen, 48 h (100 = growth as untreated, 0 = no growth, -100 = all killed); settings: 10 µM unless noted

SMILES | growth
O=C(Nc1ncc(Cc2ccc(Cl)c(C(F)(F)F)c2)s1)c1ccc2nnsc2c1 | 42.5% (inactive)
CN(C=O)c1ccccc1 | 101% (inactive)
CC1(C)CC(=O)NC1=O | 111% (inactive)
Cc1c(Cc2ccccc2)c(=O)oc2c(C)c(OCC(=O)n3nc(C#N)cc3N)ccc12 | 101% (inactive)
C=C(C)[C@@H]1CC[C@]2(COCCC#N)CC[C@]3(C)[C@H](CC[C@@H]4[C@@]5(C)Cc6c([nH]c7ccccc67)C(C)(C)[C@@H]5CC[C@]43C)[C@@H]12 | 101% (inactive)
N#CC(C#N)N=Nc1ccc(Br)cc1 | -10.7% (active)
COc1cc(C(=O)N/N=C/c2cccc([N+](=O)[O-])c2)cc(OC)c1OC | 41.3% (inactive)
CCCCCC(=O)Oc1ccc(/C(=C(\C)c2ccc(OC)cc2)c2ccc(OCCN3CCCCC3)cc2)cc1 | 42.7% (inactive)
O=C1NC(=O)c2c1c1c3ccccc3ccc1c1[nH]c3ccc(Br)cc3c21 | 18.7% (inactive)
CCCCC(N)(C(=O)O)C1CCCC1 (centres undefined) | 132% (inactive)
COc1ccc2c(c1)[n+]([O-])c(C#N)c(NC(=O)c1ccco1)[n+]2[O-] | 108% (inactive)
CN1CCN(C(=O)OCc2ccc3c(Cl)cc(Cl)c(O)c3n2)CC1 | -18.9% (active)
Clc1ccc(C(Cn2ccnc2)OCc2ccsc2Cl)c(Cl)c1 (centres undefined) | 6.05% (active)
O=c1[nH]c(=S)[nH]c(=O)n1Cc1cccc2ccccc12 | 101% (inactive)
C=C(C[C@](O)(C(=O)/C=C/c1ccc(Cl)cc1)C(=O)OC)c1ccccc1 | 59.2% (inactive)
Cc1cc(N=Nc2ccc(C)c(N=Nc3cc(C)c(N)cc3N)c2)c(N)cc1N | 99.9% (inactive) and 82.5% (inactive)
CC(C)(C)NC(C1=CC(C)(C)c2ccccc2C1=O)c1ccccc1 (centres undefined) | -45.2% (active)
CC(=O)OC(OC(C)=O)C1CCCO1 (centres undefined) | 147% (inactive)
Cc1cc(O)c(C(C)C)cc1N | 83.9% (inactive) and 122% (inactive)
CCCCCCCCCCCCCC(=O)Oc1ccc[nH]c1=O | 97.1% (inactive)

SMILES | growth
CC1=NN(c2nc(SCC(=O)Nc3nc4ccc(C)cc4s3)nc(-c3ccccc3)c2C#N)C(=O)C1 | 111% (inactive)
CCc1ccc(CCCC(=O)O)cc1 | 98.8% (inactive)
O=S(=O)(Nc1ccccc1)c1ccc(C2CC3(Cl)C(Cl)=C(Cl)C2(Cl)C3(Cl)Cl)cc1 (centres undefined) | 13% (inactive)
C=C(C)[C@@H]1CC[C@]2(C=O)CC[C@]3(C)[C@H](CC[C@@H]4[C@@]5(C)CCCNC(C)(C)[C@@H]5CC[C@]43C)[C@@H]12 | 7.59% (active)
Cc1c2c(cc[n+]1Cc1ccc(F)cc1)c1ccc(OCc3cccc(F)c3)cc1n2Cc1cccc(F)c1 | -49.3% (active)
C=C(C)[C@@H]1CC[C@]2(C(=O)NCCNCCNC(=O)OC(C)(C)C)CC[C@]3(C)[C@H](CC[C@@H]4[C@@]5(C)CCC(=O)C(C)(C)[C@@H]5CC[C@]43C)[C@@H]12 | -14.3% [100 µM] (active)
O=C(Nc1ccccc1)Nc1cccc(-n2cc(-c3ccncc3)c(-c3ccc(O)c(Cl)c3)n2)c1 | 37.5% (inactive)
COc1cc(C2CC(C3C(=O)N(C)C(=O)N(C)C3=O)=NN2c2cc(Cl)cc(Cl)c2)cc(OC)c1OC (centres undefined) | 98.6% (inactive)
N#CSCC1CC(O)(c2ccccc2)C(c2ccccc2)C(c2ccc(F)cc2)O1 (centres undefined) | -24.7% (active)
Cc1c2c(cn1Cc1ccccc1)CCc1cn[nH]c1-2 | 90.6% (inactive)
CCC(=O)OC1=C(C)SC2=NC(c3ccc(Cl)c(Cl)c3)=CC(c3cc(OC)c(OC)c(OC)c3)N21 (centres undefined) | 97.8% (inactive)
CN(C)c1ccc(C(=C2C=CC(=[N+](C)C)C=C2)c2ccccc2Cl)cc1 | -48.7% (active) and 9.12% (active)
CNC(=O)c1ccc(C)c(-n2c(C)cc(OCc3ccc(F)cc3F)c(Br)c2=O)c1 | 61.1% (inactive) and 91% (inactive)
COC(=O)CNC(=O)[C@@H](OC)[C@@H]1Cc2cc3cc(OC4CC(OC5CC(O)C(O)C(C)O5)C(O)C(C)O4)c(C)c(O)c3c(O)c2C(=O)[C@H]1OC1CC(OC2CC(OC3CC(C)(O)C(O)C(C)O3)C(O)C(C)O2)C(O)C(C)O1 (some centres undefined) | 41% (inactive)
Cc1nc2ccccc2c(/C=C/c2ccc(Cl)cc2)c1C(=O)/C=C/c1ccc(F)cc1 | -7.94% (active)
O=C(/C=C/c1cccc(Cl)c1)c1ccccc1 | 95.3% (inactive) and 82.5% (inactive)
CS(=O)(=O)Nc1cc(-c2ccc3ncnc(Nc4ccc5c(cnn5Cc5cccc(F)c5)c4)c3c2)cnc1Cl | -23.9% (active)
CC(=O)Oc1ccc(C23c4ccccc4C2(OC(C)=O)c2cc(OC(C)=O)ccc23)cc1 (centres undefined) | 11.7% (inactive)
C=C(C)[C@@H]1CC[C@]2(C(=O)N3CCN(C)CC3)CC[C@]3(C)[C@H](CC[C@@H]4[C@@]5(C)CC(=C/c6ccncc6)/C(=N/O)C(C)(C)[C@@H]5CC[C@]43C)[C@@H]12 | 40.4% (inactive)
